We go through nine molecules from PubChem BioAssay (EPA / NIEHS).

Results filed as inconclusive are left out. Calls of active or inactive are those of the source. Rule for the calls: active = hit-call score of the fitted dose curve at least 0.9, where 1 is the maximum; inconclusive = response in the unintended direction; inactive = score below 0.9.

Chain of human Adrenergic, Beta 1 Receptor (Adrb1), ADRB1 (gene 153) (P08588 whole entry, looked up): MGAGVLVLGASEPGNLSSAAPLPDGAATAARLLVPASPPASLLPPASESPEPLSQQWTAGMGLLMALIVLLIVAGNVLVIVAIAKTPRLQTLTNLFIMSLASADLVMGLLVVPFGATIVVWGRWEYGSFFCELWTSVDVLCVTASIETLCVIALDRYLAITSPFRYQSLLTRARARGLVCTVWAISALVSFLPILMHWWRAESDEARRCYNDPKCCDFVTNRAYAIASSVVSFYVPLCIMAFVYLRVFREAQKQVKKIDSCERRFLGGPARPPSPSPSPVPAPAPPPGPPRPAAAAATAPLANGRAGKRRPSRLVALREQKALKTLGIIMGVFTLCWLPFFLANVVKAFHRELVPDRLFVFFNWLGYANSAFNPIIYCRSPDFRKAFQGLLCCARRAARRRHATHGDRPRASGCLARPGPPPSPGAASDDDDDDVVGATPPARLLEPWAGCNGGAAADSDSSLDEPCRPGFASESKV
Chain of human Adenosine A2a Receptor (AdoRA2a), ADORA2A (gene 135) (P29274 whole entry, looked up): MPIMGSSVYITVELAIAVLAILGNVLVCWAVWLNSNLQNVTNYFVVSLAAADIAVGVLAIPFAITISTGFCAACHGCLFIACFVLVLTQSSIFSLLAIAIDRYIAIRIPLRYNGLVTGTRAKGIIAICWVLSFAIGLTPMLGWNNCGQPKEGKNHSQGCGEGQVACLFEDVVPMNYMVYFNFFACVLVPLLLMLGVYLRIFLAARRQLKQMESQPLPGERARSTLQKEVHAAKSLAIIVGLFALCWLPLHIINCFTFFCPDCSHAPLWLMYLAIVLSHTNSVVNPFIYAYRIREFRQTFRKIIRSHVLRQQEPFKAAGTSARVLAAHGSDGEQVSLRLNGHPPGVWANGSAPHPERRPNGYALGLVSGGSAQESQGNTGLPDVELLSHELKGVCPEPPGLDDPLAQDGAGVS

In one test the target is human Adenosine A1 Receptor (AdoRA1), ADORA1 (gene 134) (UniProt P30542). Put plainly: NVS_GPCR_hAdoRA1: NovaScreen (NVS) G Protein-Coupled Receptor Assay for human Adenosine A1 Receptor (AdoRA1) (AID 2283254). The method, boiled down: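 Radioligand binding was run on human cortical membranes, cell-free, with filter-based scintillation counting 1 h after dosing. The primary screen was duplicate at 25 uM, followed by concentration series. Signal loss versus DMSO was fitted positive-direction.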
Chain of human Adenosine A1 Receptor (AdoRA1), ADORA1 (gene 134) (P30542 whole entry, looked up): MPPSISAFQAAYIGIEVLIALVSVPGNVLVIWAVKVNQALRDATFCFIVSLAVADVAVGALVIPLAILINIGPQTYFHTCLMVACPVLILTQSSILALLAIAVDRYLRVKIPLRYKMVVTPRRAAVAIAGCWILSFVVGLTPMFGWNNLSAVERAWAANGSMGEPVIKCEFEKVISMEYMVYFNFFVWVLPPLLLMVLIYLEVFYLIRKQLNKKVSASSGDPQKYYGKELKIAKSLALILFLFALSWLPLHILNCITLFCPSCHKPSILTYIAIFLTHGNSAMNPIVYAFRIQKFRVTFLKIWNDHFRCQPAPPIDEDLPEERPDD
Consider `CSC(C)(C)C=NO`, for which the molecule was called inactive.

Consider `Cc1cc(C)c(C(=O)P(=O)(c2ccccc2)c2ccccc2)c(C)c1`, for which the AC50 is 36 µM (active).

On to `Cc1ccc2c(c1N)C(=O)c1ccccc1C2=O`, for which the AC50 is 16.3 µM (active).

Turning to `CCNc1nc(Cl)nc(NC(C)(C)C)n1`, the call was inactive.

Another test has as its target human Adenosine A2a Receptor (AdoRA2a), ADORA2A (gene 135) (UniProt P29274). The test can be described thus: NVS_GPCR_hAdoRA2a: NovaScreen (NVS) G Protein-Coupled Receptor Assay for human Adenosine A2a Receptor (AdoRA2a) (AID 2283256). Summed up: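 HEK293-derived receptor preparation, radioligand displacement, 1.5 h, filtration + scintillation read. Loss of bound signal scored vs DMSO. Single-point 25 uM in duplicate first, then concentration-response for actives.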
`N#Cc1c(-c2ccc(Cl)cc2)[nH]c(C(F)(F)F)c1Br`: the result was inactive.

On to `CSC(C)(C)C=NO`, for which the call was inactive.

In the case of `Cc1ccc2c(c1N)C(=O)c1ccccc1C2=O`, the AC50 is 4.77 µM (active).

Consider `O=[N+]([O-])c1cc(Cl)ccc1Cl`, for which the outcome was inactive.

In a further test the target is human Adrenergic, Beta 1 Receptor (Adrb1), ADRB1 (gene 153) (UniProt P08588). The test can be described thus: NVS_GPCR_hAdrb1: NovaScreen (NVS) G Protein-Coupled Receptor Assay for human Adrenergic, Beta 1 Receptor (Adrb1) (AID 2283258). Here is the method:
NVS_GPCR_hAdrb1 is a biochemical, single-readout assay that uses extracted gene-proteins from Human neuroepithelioma cells in a cell-free assay. Measurements were taken 2 hours after chemical dosing in a 96-well plate.NVS_GPCR_hAdrb1 is one of one assay component(s) measured or calculated from the NVS_GPCR_hAdrb1 assay. It is designed to make measurements of radioligand binding, a form of binding reporter, as detected with scintillation counting signals by Filter-based radiodetection technology.Data from the assay component NVS_GPCR_hAdrb1 was analyzed into 1 assay endpoint. This assay endpoint, NVS_GPCR_hAdrb1, was analyzed in the positive analysis fitting direction relative to DMSO as the negative control and baseline of activity. Using a type of binding reporter, loss-of-signal activity can be used to understand changes in the binding as they relate to the gene ADRB1. Furthermore, this assay endpoint can be referred to as a primary readout, because the performed assay has only produced 1 assay endpoint. To generalize the intended target to other relatable targets, this assay endpoint is annotated to the gpcr intended target family, where the subfamily is rhodopsin-like receptor.
Binding assays used specific radioligands (tritiated, iodinated) with non-radioactive competitive displacement ligands in agonist or antagonist protocols (as indicated) and various reference compounds and inhibitors to titrate specific binding to receptors and transporters. Most enzyme assays (CYPs, kinases, phosphatases, proteases, HDACs) used recombinant protein and specific substrates (fluorescence mostly, some colorimetric and radioactive) and inhibitors, followed by a biochemical separation of substrate and product. All assays for the biochemical HTS were initially run in duplicate at a single concentration (10 uM for CYP450 assays and 25 uM for all others). […] Each assay was run with positive and negative controls, and concurrent controls on every plate. […]
In the case of `CCCN(CCC)c1c([N+](=O)[O-])cc(C(C)C)cc1[N+](=O)[O-]`, the molecule was classed as inactive.

As for `CCCCN(CCCC)SN(C)C(=O)Oc1cccc2c1OC(C)(C)C2`, the molecule was classed as inactive.

With `CCOP(=S)(Oc1ccc([N+](=O)[O-])cc1)c1ccccc1` (stereo unspecified), the result was inactive.
